For the assay, the system named is Trypanosoma brucei. The assay is described as follows: Trypanosoma brucei 72 hour study. It counts as functional, organism-based. The arrangement: scale not given: in the data most compounds retested in dose-response had high values.

In all, about 66,000 compounds went through this assay and about 960 (1.5%) showed an effect of 50% or more. The full list was thinned out, with strong results kept by preference.

`CC(=O)N1CCC(Nc2cc(F)ccc2OCC2CCCO2)CC1` (stereo unspecified): the “Percent Effect” value (10 µM) is -21.13%.

`COCC1CN(Cc2ccc(C)s2)Cc2nnn(C)c21.O=C(O)C(F)(F)F` (stereo unspecified): the “Percent Effect” value (30.3 µM, […]) is -30.47%.

`O=C1C(NCc2nnc3n2CCCC3)CCN1c1ccccc1F` (stereo unspecified): the “Percent Effect” value (10 µM) stood at 0.3109%.

`CN1[C@@H](C(=O)NCC2CC2)C[C@H]2CN(Cc3cccc(C#N)c3)C[C@H]21.O=C(O)C(F)(F)F.O=C(O)C(F)(F)F`: under “30.3 µM, […]”, the “Percent Effect” value was -35.21%.

With `CCN(C)c1ncnc2c1CCN(Cc1ccncc1)CC2.O=C(O)C(F)(F)F.O=C(O)C(F)(F)F.O=C(O)C(F)(F)F`, the “Percent Effect” value (30 µM, 30.03 µM) is 14.6%.

As for `CC1c2ncc(COc3cccnc3)n2CCN1Cc1ccco1` (stereo unspecified), the “Percent Effect” value (30.3 µM, […]) is listed as -3.756%.

As to `CC(C)C1SCC(=O)Nc2c1cnn2-c1ccc(Cl)cc1` (stereo unspecified), the “Percent Effect” value (30 µM, 30.03 µM) turned out to be 16.61%.

Take `CC(C)N(C)S(=O)(=O)c1ccc2c(c1)CCN(C(=O)c1cscn1)C2`: the “Percent Effect” value (30 µM, 30.03 µM) is listed as -38.59%.

As to `CN1CC[C@H](N(Cc2ccccc2)CC2CC2)C[C@H](O)C1`, the “Percent Effect” value (30.3 µM, […]) came to 2.753%.

On to `CN1CC[C@H](N(Cc2ccccc2)Cc2ccccc2)C[C@H](O)C1`, for which the “Percent Effect” value (30.3 µM, […]) was 67.88%.

For the molecule `CN1CC[C@H](N(C)Cc2ccccc2)C[C@H](O)C1`, the “Percent Effect” value (30.3 µM, […]) is -4.232%.

Take `O=C(O)C(F)(F)F.O=C(c1ccsc1)N1CCO[C@@H]2CN(Cc3ccco3)CC[C@@H]2C1`: the “Percent Effect” value (30.3 µM, […]) is on record as -78.45%.

For `CNC(=O)CN1CCOCC12CCN(CCc1ccccc1)CC2.O=C(O)C(F)(F)F.O=C(O)C(F)(F)F`, the “Percent Effect” value (30 µM, 30.03 µM) was determined as 40.27%.

As for `CC(C)(C)C(NCC(=O)N1CCNC(=O)C1)c1ccccc1` (stereo unspecified), the “Percent Effect” value (30 µM, 30.03 µM) is recorded as -32.1%.

For `CCc1nc(NS(=O)(=O)c2ccc(F)cc2Cl)no1`, the “Percent Effect” value (30.3 µM, […]) is on record as -4.749%.

With `CCc1nc(NS(=O)(=O)c2cc(C)c(F)cc2Cl)no1`, the “Percent Effect” value (30.3 µM, […]) stood at 54.01%.

Turning to `CCc1nc(NS(=O)(=O)c2ccc(C)cc2Cl)no1`, the “Percent Effect” value (30 µM, 30.03 µM) came out at 33.48%.

`CN(C)C(=O)c1cnc2n1CCN(Cc1ccc3c(c1)OCO3)C2.O=C(O)C(F)(F)F`: the “Percent Effect” value (30.3 µM, […]) was -102%.

`CC(O)CN1CCC(CNCc2ccc(OC(F)(F)F)cc2)CC1` (stereo unspecified): for the setting “10 µM”, the “Percent Effect” value is on record as 63.69%.

With `CC(O)CN1CCC(CNCc2ccccc2OC(F)(F)F)CC1` (stereo unspecified), where the note is “30 µM, 30.03 µM”, the “Percent Effect” value is given as -22.34%.

For the molecule `CC(O)CN1CCC(CNCc2cccc(Cl)c2)CC1` (stereo unspecified), the “Percent Effect” value (30.3 µM, […]) is on record as 36.81%.

As for `CC(O)CN1CCC(CNCc2cccc(OC(F)(F)F)c2)CC1` (stereo unspecified), the “Percent Effect” value (10 µM) was 16.76%.

On to `CC(O)CN1CCC(CNCc2cccc(C(F)(F)F)c2)CC1` (stereo unspecified), for which, under “30.3 µM, […]”, the “Percent Effect” value is given as 86.87%.

For the molecule `CC(O)CN1CCC(CNCc2cccc(Br)c2)CC1` (stereo unspecified), the “Percent Effect” value (30 µM, 30.03 µM) is listed as -7.469%.

Regarding `Cc1ccc(CN2CCC3(CC2)CN(C(=O)c2cnccn2)CCO3)o1.O=C(O)C(F)(F)F`, the “Percent Effect” value (30.3 µM, […]) is -12.58%.

On to `Cn1cc(CN2CCC(F)(F)C3(CCN(c4cccnc4)C3)C2)cn1.O=C(O)C(F)(F)F.O=C(O)C(F)(F)F` (stereo unspecified), for which, where the note is “30.3 µM, […]”, the “Percent Effect” value is on record as 3.133%.

These data come from ChEMBL document CHEMBL3988442, “University of Dundee, Small-Polar-MMV Screening Library” (2021).
